# The panel holds about 79,000 compounds, 15% with a hit somewhere; the sample as a whole holds those more often. Values without a mark were called inactive. Calls of active or inactive are those of the source. Rule as the data show it: active = growth inhibition above about 70%; inactive = the rest.
# Experiments:
# [1] = NCI Yeast Anticancer Drug Screen. Data for the rad50 strain (AID 155);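 also: 0% = growth of vehicle-only cultures of the same strain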; conditions: S. cerevisiae rad50 strain growth inhibition, stronger effect = higher value
# Summary of the method: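 Compounds were tested on a yeast strain with an engineered DNA damage repair alteration; the reported value is growth inhibition normalised to vehicle treatment.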
# [2] = NCI Yeast Anticancer Drug Screen. Data for the mec2-1 strain (AID 157); conditions: S. cerevisiae mec2-1 strain, stronger effect = higher value
# Summary of the method: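 Compounds were applied to mec2-1 yeast cells. Their growth was then compared with that of vehicle-treated cultures to give growth inhibition.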
# [3] = NCI Yeast Anticancer Drug Screen. Data for the sgs1 mgt1 strain (AID 161);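 also: 0% = growth of cultures given vehicle only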; conditions: S. cerevisiae sgs1 mgt1 strain, stronger effect = higher value
# Summary of the method: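 Percent growth inhibition was derived by comparing compound-exposed mutant yeast with vehicle-exposed cultures. The strain carries alterations in DNA damage repair.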
# [4] = NCI Yeast Anticancer Drug Screen. Data for the cln2 rad14 strain (AID 165);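 also: 0% = growth equal to vehicle treated cultures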; conditions: S. cerevisiae cln2 rad14 strain, stronger effect = higher value
# Summary of the method: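 Strain: cln2 rad14 yeast, altered in cell cycle control and DNA damage repair. Read-out: growth inhibition vs vehicle.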
# [5] = NCI Yeast Anticancer Drug Screen. Data for the bub3 strain (AID 167); conditions: S. cerevisiae bub3 mutant strain, stronger effect = higher value
# Summary of the method: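 Growth of a checkpoint-deficient yeast mutant is measured after compound exposure. Values represent inhibition relative to vehicle.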
# [6] = NCI Yeast Anticancer Drug Screen. Data for the mlh1 rad18 strain (AID 175); conditions: S. cerevisiae mlh1 rad18 strain growth inhibition, stronger effect = higher value
# Summary of the method: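 A repair-deficient yeast strain is exposed to test compound, and growth is scored relative to vehicle-treated controls.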
# [7] = at 5.0 µM (retest, dose inferred, filed as 0.5)
# [8] = at 50.0 µM (retest, dose inferred, filed as 5.0)
SMILES,"growth inhibition [1, 7]","growth inhibition [1, 8]",growth inhibition ([1]; at 50.0 µM),"growth inhibition [2, 7]","growth inhibition [2, 8]",growth inhibition ([2]; at 50.0 µM),"growth inhibition [3, 7]","growth inhibition [3, 8]",growth inhibition ([3]; at 50.0 µM),"growth inhibition [4, 7]","growth inhibition [4, 8]",growth inhibition ([4]; at 50.0 µM),"growth inhibition [5, 7]","growth inhibition [5, 8]",growth inhibition ([5]; at 50.0 µM),"growth inhibition [6, 7]","growth inhibition [6, 8]",growth inhibition ([6]; at 50.0 µM)
Cc1ccc(/C=N/Nc2cc(C)c3cccc(C)c3n2)s1,9%,94% (active),89.3% (active),-1%,95% (active),92.6% (active),3%,93% (active),92% (active),3%,95% (active),90.3% (active),4%,97% (active),90.8% (active),13%,93% (active),90% (active)
Oc1ccccc1N=Cc1ccccc1,23%,75% (active),61%,13%,35%,44.2%,21%,29%,60.6%,12%,45%,19.5%,56%,86% (active),77.5% (active),41%,81% (active),72.5% (active)
CC[n+]1ccc(Nc2ccc(NC(=O)c3ccc(Nc4cc[n+](CC)c5ccc([N+](=O)[O-])cc45)cc3)cc2)cc1,84% (active),97% (active),99% (active),14%,97% (active),99% (active),84% (active),98% (active),99.5% (active),72% (active),96% (active),97% (active),72% (active),97% (active),99.1% (active),82% (active),97% (active),97.8% (active)
c1ccc(-c2cccc(-c3ccccn3)n2)nc1,93% (active),99% (active),99.4% (active),74% (active),99% (active),99.7% (active),91% (active),99% (active),99.5% (active),81% (active),99% (active),99.1% (active),96% (active),99% (active),99.2% (active),83% (active),99% (active),99.5% (active)
CCOc1ccc2c(c1)/C(=C\C=C\C1CC(C)C3CC(OCC)CCC3N1CC)CC(C)N2CC (configuration not stated),-7%,85% (active),28.6%,-1%,88% (active),88.2% (active),-10%,92% (active),33.9%,0%,83% (active),83% (active),4%,82% (active),83.7% (active),0%,86% (active),81.5% (active)
CCC(C)(O)Cc1ccc(Cl)cc1 (configuration not stated),4%,-3%,-14.7%,1%,-2%,41.9%,0%,-1%,1.65%,3%,-5%,-39.8%,-6%,-7%,-23.3%,3%,-5%,-6.8%
O=C(Nc1ccc(Cl)c(Cl)c1)OCc1ccco1,51%,68%,91.4% (active),38%,66%,93% (active),47%,99% (active),92.9% (active),35%,90% (active),91.7% (active),41%,81% (active),93.1% (active),48%,76% (active),92% (active)
COc1ccc(NC(=O)/C(=C/N2C(=O)/C(=C/c3ccc(OC)c(OC)c3)NC2=S)C(C)=O)cc1,5%,66%,54.3%,-3%,85% (active),53.1%,-5%,86% (active),51.9%,-22%,51%,37%,-21%,76% (active),64.8%,-6%,82% (active),76.7% (active)
COc1ccc(C(OCC2OC(n3ccc(NC(=O)c4ccccc4)nc3=O)C(O)C2O)(c2ccccc2)c2ccccc2)cc1 (configuration not stated),56%,91% (active),68.7%,23%,91% (active),98.2% (active),36%,83% (active),56.4%,76% (active),96% (active),84.8% (active),52%,90% (active),98.5% (active),62%,90% (active),84.2% (active)
CCCCN(CCCC)CCCCCCCCCCO,-2%,-2%,45.4%,-1%,1%,36.2%,1%,1%,52.6%,2%,0%,4.2%,3%,7%,70% (active),-1%,-1%,25.4%
Oc1ccc(Cl)cc1Cc1cc(Cl)ccc1O,-1%,99% (active),3.65%,-3%,99% (active),10.3%,0%,99% (active),-2.55%,-16%,99% (active),24.6%,-3%,99% (active),16.6%,-5%,99% (active),-7.85%
COc1cc(/C=C2\SC(=S)N(/C=C/c3nc4ccccc4[nH]c3=O)C2=O)cc(OC)c1OC,-9%,57%,8.55%,-10%,45%,14.7%,-3%,24%,63.1%,-29%,58%,34.5%,-8%,44%,-4.8%,3%,42%,55.1%
N=C1C=C(N)C(=O)c2ccccc21,29%,87% (active),97.5% (active),16%,40%,65.5%,25%,80% (active),93.8% (active),12%,54%,75.9% (active),31%,85% (active),94.3% (active),20%,83% (active),95% (active)
CCc1oc2ccccc2c1C(=O)c1cc(Br)c(O)c(Br)c1,29%,99% (active),99.2% (active),11%,100% (active),99.3% (active),8%,99% (active),99.2% (active),8%,100% (active),99% (active),1%,99% (active),99.3% (active),18%,99% (active),99.2% (active)
CC1(C)OCC(COC(c2ccccc2)(c2ccccc2)c2ccccc2)O1 (configuration not stated),-7%,14%,21.1%,-6%,12%,4.65%,-9%,2%,-0.5%,-4%,16%,-33%,-2%,63%,40.2%,-5%,28%,43.6%
CSc1nc(C)c(C(=O)CCN2CCN(c3ccccn3)CC2)s1,-3%,99% (active),86.8% (active),-3%,100% (active),78% (active),-23%,99% (active),66.2%,-2%,99% (active),43.4%,-1%,100% (active),79.5% (active),-3%,99% (active),58.6%
O=C1C=CC(=O)N1c1ccc(O)cc1,15%,94% (active),96.3% (active),23%,98% (active),98.4% (active),18%,86% (active),94.1% (active),-1%,98% (active),98.3% (active),4%,97% (active),96.8% (active),11%,98% (active),91.8% (active)
Cc1oc2c(C)c3oc(=O)cc(C)c3cc2c1CCl,27%,94% (active),54.4%,32%,97% (active),75.5% (active),27%,95% (active),87% (active),19%,89% (active),67.5%,41%,97% (active),84.1% (active),47%,96% (active),90.7% (active)
CN(C)CCN(C)CC(C)(C)C(=O)/C=C/c1ccc(Cl)c(Cl)c1,13%,99% (active),96.8% (active),4%,99% (active),78.1% (active),6%,99% (active),56.2%,-3%,98% (active),8.2%,6%,99% (active),92.5% (active),8%,99% (active),70.5% (active)

# From PubChem BioAssay (NCI)
